Reference: ChEMBL document CHEMBL3988442, “University of Dundee, Small-Polar-MMV Screening Library” (2021)
Out of some 48,000 compounds screened, about 13,000 (27%) showed an effect of 50% or more. The list shows a part of the results.

Each compound was assayed on Wolbachia pipientis (assay: Anti-Wolbachia Cell-Based Screen). Conditions: 5 µM.
Type: functional
Design: scale not given: in the data most compounds retested in dose-response had high values

Row | Compound | Percent Effect [%]
1 | CCC(O)(CNCc1ccncc1)c1ccc(Br)cc1 (stereo unspecified) | 15.97
2 | CC(=O)NC1CCN(C(=O)c2cnc(COc3ccccc3)nc2O)C1 (stereo unspecified) | 1.868
3 | Cc1cnc2n1CCN(C)C21CCN(C(=O)CC(C)C)CC1.O=C(O)C(F)(F)F | 6.371
4 | Cc1nnc(CN(C)CCCOc2ccc(Cl)cc2)o1 | -9.497
5 | CN(CC(=O)NCC(O)c1cccc(F)c1)C(=O)OC(C)(C)C (stereo unspecified) | 1.189
6 | Cc1ccc(CC(=O)NCC(O)c2cccc(C(F)(F)F)c2)cn1 (stereo unspecified) | -12.46
7 | O=C(O)C(F)(F)F.c1csc(CN2CCc3onc(Cn4cccc4)c3C2)c1 | -13.64
8 | O=C(CCc1ccccc1)N1CC(n2cncn2)C1 | 125.3
9 | CCCN(C(=O)CN1CCN(CC(C)O)CC1)C1=CCCCC1 (stereo unspecified) | -2.912
10 | Cc1cc(-c2nn(C)c(Cl)c2CN2CCN(C)C(C(=O)O)C2)no1 (stereo unspecified) | -9.468
11 | CN(C)C(=O)CN1C(=O)CCC12CCN(Cc1ccsc1)CC2.O=C(O)C(F)(F)F | 105.6
12 | CN(C)S(=O)(=O)N1CCCC(c2cccc(Cc3ccccc3F)n2)C1 (stereo unspecified) | 93.31
13 | N#Cc1ccc(S(=O)(=O)Nc2ccccc2C#N)cn1 | -3.183
14 | Cc1nc(C2CCN(C(=O)CO)CC2)cc(N2CCOCC2)n1 | 8.233
15 | COc1cccc(OC)c1CN1CC(=O)N(c2ccc(C)cc2)CC1C (stereo unspecified) | 7.242
16 | CS(=O)(=O)NCc1cc(-c2cc(F)cc(F)c2)nc(N2CC[C@H](O)C2)n1 | 97.73
17 | Cc1noc(C)c1CN1CCc2ncc(Cn3cccn3)n2CC1.O=C(O)C(F)(F)F | -5.332
18 | CCN(CC)C(=O)c1ccn(COc2cc(C)cc(C)c2)n1 | 11.03
19 | CC(C)C1SCC(=O)Nc2c1cnn2-c1ccc(Cl)cc1 (stereo unspecified) | 114.3
20 | Cc1nccc(N2CCCC2CCNS(C)(=O)=O)n1 (stereo unspecified) | 105.7
21 | CC(Cn1cccn1)NS(=O)(=O)Cc1ccc(F)cc1 (stereo unspecified) | 0.5755

Row | Compound | Percent Effect [%]
22 | COc1nc2ccccc2cc1CN1CCCC(CNC(C)=O)C1 (stereo unspecified) | 6.31
23 | CNc1nc2c(c(C(=O)N3CCCC3)n1)CN(Cc1nccn1C)CC2 | 14.28
24 | O=C(NS(=O)(=O)c1ccc(F)cc1)C1CCOc2ccccc21 (stereo unspecified) | -10.91
25 | Cc1cc(C(F)(F)F)nc(C2CCN(C(=O)CO)CC2)n1 | 124.3
26 | CC(C)C(C)(C#N)NC(=O)Cn1cc(Cl)cn1 (stereo unspecified) | -4.371
27 | O=C(O)C(F)(F)F.O=C(O)C(F)(F)F.c1cnc(N2CC[C@@H]3O[C@@H](COCc4cccnc4)CC[C@@H]32)nc1 | -9.534
28 | CNC(=O)c1ccc(NC(=O)NC(C)CCc2cccn2C)c(C)c1 (stereo unspecified) | 7.929
29 | COCCNC(=O)NCCn1nc(C(F)(F)F)n(C)c1=O | 0.0676
30 | Cn1cc(-c2cnc(N3CCOCC3)nc2)cc1C(=O)O | -1.361
31 | CC(C(=O)N1CCc2ccccc21)N1CCc2cncnc2C1 (stereo unspecified) | 1.414
32 | CCN1CCCC1CN(CCN(C)C)S(=O)(=O)c1ccccc1C#N (stereo unspecified) | -13.86
33 | CC(=O)N1CCO[C@@H]2CN(Cc3ccccc3F)C[C@@H]2C1.O=C(O)C(F)(F)F | 102.5
34 | Cc1cc(C)c2c(N3CCCN(C(=O)C4CCC4)CC3)ncnc2n1 | 89.28
35 | O[C@H]1[C@H](n2cc(-c3cccnc3)nn2)c2ccccc2C12CCNCC2 | 12.4
36 | COc1cccc2c1N(CC(=O)Nc1ccc(Br)cn1)CCC2 | -18.77
37 | CC1c2ncc(Cn3cccn3)n2CCN1c1ncccn1.O=C(O)C(F)(F)F (stereo unspecified) | 86.74
38 | O=C(Cc1ccc2c(c1)CCO2)N1CCN(c2cnccn2)CC1 | -10.75
39 | CNc1cnc(CC2COCCN(CCOc3ccccc3)C2)cn1 (stereo unspecified) | 158.8
40 | COc1cccc(COCC(=O)N2CCCC(c3cc(C)[nH]n3)C2)c1 (stereo unspecified) | 9.679
41 | CNS(=O)(=O)c1cccc(C(C)NCc2ccsc2)c1 (stereo unspecified) | -13.31
42 | Cc1nc(C(=O)N(Cc2c(C)nn(C)c2C)C(C)C)cs1 | 0.2586

Row | Compound | Percent Effect [%]
43 | CSc1cc2c(cc1NC(=O)N(C)Cc1ccncc1)OCCO2 | -3.541
44 | Cc1ccc(OCC(C)NS(C)(=O)=O)cc1 (stereo unspecified) | 1.319
45 | COc1ccc(-c2cc(C[C@@H]3C[C@H](N(C)C)C3(C)C)no2)cc1 | 1.876
46 | O=C([C@H]1CCCO1)N1CC[C@H](O)[C@@H]1Cc1cccnc1 | 104.4
47 | O=C(O)C(F)(F)F.O=C(c1cscn1)N1CCCC2(CCN2Cc2cccc(F)c2)C1 (stereo unspecified) | 96.65
48 | Cc1nc(C(C)(C)NC(=O)Nc2ccccc2)no1 | -20.84
49 | c1ccc(C2CN(c3ncnc4[nH]cnc34)CCO2)cc1 (stereo unspecified) | 11.05
50 | Cc1cc(C)n(CC2CCCN2CCS(=O)(=O)c2ccccc2)n1 (stereo unspecified) | -8.876
51 | Cc1ccc(CCNc2nccc(-c3cc(C(=O)O)ccn3)n2)o1 | -34.17
52 | Cn1ncc(NCc2cc(F)cc(F)c2)c(Cl)c1=O | -8.673
53 | COc1ccc(C(O)CNC(=O)NCc2csc(C)n2)cc1 (stereo unspecified) | -1.772
54 | COc1ccc(NC(=O)N2CCC(c3nnc[nH]3)CC2)cc1C | -18.03
55 | CCNC(=O)N1CCC2(C1)c1ccccc1S(=O)(=O)N2CCOC (stereo unspecified) | 101.2
56 | CC(C)Oc1cccc(-c2nc3c([nH]2)CCCNC3=O)c1 | 99.49
57 | O=C(NC1CC1)N(CCc1ccccc1)C1CCOC1 (stereo unspecified) | -8.792
58 | CC(C)CCN1CCc2[nH]nc(C(=O)N3CC=CC3)c2C1.O=C(O)C(F)(F)F.O=C(O)C(F)(F)F | -3.7
59 | Cn1cc(C(=O)NCCCN2CCCCCC2=O)c(-c2cccnc2)n1 | -24.83
60 | O=c1[nH]nc(-c2cccs2)c2sc(N3CCOCC3)nc12 | -14.46
61 | Cc1ccc(S(=O)(=O)N(C)Cc2cnccn2)cc1N(C)C | -3.361
